Source: PubChem BioAssay
Anthrax LF prot: anthrax lethal factor protease inhibition; P15917; multiplex microsphere protease cleavage assay, LF; inhibition, % at 10 µM; 0.12% of 360,000 active; AID 588501; note: plate controls were buffer without enzyme for full effect and enzyme alone for no effect
Target sequence (P15917 whole entry, looked up): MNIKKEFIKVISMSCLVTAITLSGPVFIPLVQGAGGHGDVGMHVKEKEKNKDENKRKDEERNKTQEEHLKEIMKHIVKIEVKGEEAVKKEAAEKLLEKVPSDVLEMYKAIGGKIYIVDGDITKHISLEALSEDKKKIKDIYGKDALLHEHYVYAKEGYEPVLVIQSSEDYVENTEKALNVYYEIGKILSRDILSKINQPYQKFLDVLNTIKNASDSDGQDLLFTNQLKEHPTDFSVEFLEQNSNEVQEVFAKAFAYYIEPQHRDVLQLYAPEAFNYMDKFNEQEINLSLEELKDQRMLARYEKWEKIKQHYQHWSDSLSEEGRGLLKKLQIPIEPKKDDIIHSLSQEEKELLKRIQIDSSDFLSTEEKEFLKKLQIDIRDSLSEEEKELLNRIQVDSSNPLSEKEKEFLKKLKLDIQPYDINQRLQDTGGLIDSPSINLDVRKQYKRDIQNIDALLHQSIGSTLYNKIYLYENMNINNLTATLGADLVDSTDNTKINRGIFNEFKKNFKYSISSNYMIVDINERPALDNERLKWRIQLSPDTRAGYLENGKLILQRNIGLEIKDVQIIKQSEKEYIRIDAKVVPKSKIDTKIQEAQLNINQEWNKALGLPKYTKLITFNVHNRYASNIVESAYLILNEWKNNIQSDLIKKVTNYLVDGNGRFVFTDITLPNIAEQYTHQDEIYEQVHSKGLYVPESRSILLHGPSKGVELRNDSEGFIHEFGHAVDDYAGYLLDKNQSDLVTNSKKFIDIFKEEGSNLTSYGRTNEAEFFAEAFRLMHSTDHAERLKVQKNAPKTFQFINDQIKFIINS
BoNT-F LC inh: blocks Botulinum neurotoxin F light chain protease. Multiplex microsphere protease cleavage assay, flow cytometry. inhibition, % at 10 µM. 0.22% of 360,000 active; in the data active = inhibition above about 35%, passing the limit was not always enough; inconclusive = no clear call, values can overlap the other calls; note: plate controls were buffer without enzyme for full effect and enzyme alone for no effect
BoNT-A LC inh2: blocks Botulinum neurotoxin A light chain protease; multiplex microsphere protease substrate cleavage, flow cytometry; inhibition, % at 10 µM; 0.17% of 360,000 active; AID 588499; note: plate controls were buffer without enzyme for full effect and enzyme alone for no effect
Bead autofluor: counter-screen for toxin protease inhibitors: compound fluorescence | compound autofluorescence counterscreen, microsphere flow cytometry; active compounds read high | fluorescence intensity (test concentration not listed) | 3.1% of 360,000 active; in the data active = fluorescence intensity above about 16000; inconclusive = no clear call, values can overlap the other calls
MazF activator: increases E. coli MazEF RNase cleavage of RNA; P0AE70; 0.32% of 350,000 active; activation, % at 20 µM; FAM/BHQ RNA-DNA oligo cleavage fluorescence, 5 h; AID 504720; in the data active = activation above about 50%
The depositor's hits bear a star; ? = inconclusive; · = no result given. A selection: hits, their analogues and other compounds. The true share with any hit is near 3.7%. Cut-off read from the data, not from the text of the source, unless noted: active = inhibition above about 30%; inconclusive = no clear call, values can overlap the other calls; inactive = below that.

SMILES | Anthrax LF prot | BoNT-F LC inh | BoNT-A LC inh2 | Bead autofluor | MazF activator
COc1ccc(N2CCN(c3oc(-c4ccco4)nc3C#N)CC2)cc1 | -6 | 6 | ? | 20889* | 5
Cc1ccc(S(=O)(=O)NC(=O)C2(C)CCN2C(=O)c2cccc(F)c2)cc1 (stereo not drawn) | -5 | -6 | 0 | 2871 | ·
c1nc(N2CCOCC2)c2c3c(sc2n1)CCCC3 | -1 | -2 | 0 | 23015* | 5
NS(=O)(=O)c1ccc(CCNc2nc3c(-c4cccc(F)c4)nnn3c3ccccc23)cc1 | 0 | -4 | 2 | 7970 | 109*
Cc1ccccc1Nc1nc(N)nc(COC(=O)CCS(=O)(=O)c2ccccc2)n1 | -2 | -5 | -1 | 24248* | 6
Cc1nc2ccc(S(=O)(=O)CCC(=O)NCc3ccc(Cl)cc3)cc2s1 | -8 | 3 | 0 | 5189 | ·
CCSc1nnc(NC(=O)CSc2nnc(Cc3cccn3C)n2CCc2ccccc2)s1 | -4 | 2 | ? | 20173* | -2
O=C(OCc1cn([C@H]2CN(CC3CCCCC3)[C@@H](c3ccc(Cl)cc3)C[C@@H]2O)nn1)c1ccccc1 | -3 | -1 | 0 | 3027 | 5
O=C(c1cc(-c2ccccc2)nc2ccccc12)N1CCc2ccccc2C1 | -4 | -4 | 0 | 9844 | -5
COc1ccc(NC(=O)COC(=O)c2c(C)noc2C)cc1Cl | -2 | 6 | 0 | 3720 | 10
CCOC(=O)N1CCN(c2cc(N3CCN(CC)CC3)c(F)cc2[N+](=O)[O-])CC1C (stereo not drawn) | -5 | 1 | 3 | 18259* | -5
O=C(OCc1ccccc1)C1CCCN1C(=O)c1ccccc1[N+](=O)[O-] (stereo not drawn) | -1 | 1 | ? | 20292* | -5
O=C1C2C3C=CC(C3)C2C(=O)N1c1ccccc1 (stereo not drawn) | -2 | -3 | ? | 22433* | -3
Cc1cc(C)n(CC(C)NCc2cn[nH]c2-c2ccc(C)c(C)c2)n1 (stereo not drawn) | -4 | 13 | -5 | 28071* | -3
O=C(O)CC1S/C(=N/N=C/c2ccc(Br)cc2)N(c2ccccc2)C1=O (stereo not drawn) | 3 | -8 | 1 | 4337 | 9
Cc1cc(C)cc(OCC(=O)N2CCCCCC2)c1 | -6 | 5 | ? | 22007* | 1
Cc1ccc2c(c1C)NC(C(=O)O)C1CC=CC21 (stereo not drawn) | ? | ? | ? | 4176 | -4
CCOc1ccc(C(=O)NC2CCCCCCC2)cc1 | 2 | 7 | 0 | 5903 | -6
COC(=O)CSc1nnc(Cc2ccccc2)n1-c1ccc(C)cc1 | 3 | -15 | 1 | 3651 | -1
CC(NS(=O)(=O)c1ccc2[nH]c(=O)[nH]c2c1)c1ccc(F)cc1 (stereo not drawn) | 0 | -6 | 0 | 3876 | -9
CCOC(=O)c1oc2ccccc2c1NC(=O)c1cccc(OC)c1OC | -2 | 1 | 2 | 18642* | -2
COc1cc(/C=C2\SC(c3ccc(C)cc3)=NC2=O)cc(OC)c1OC | 0 | 0 | 2 | 6485 | 102*
Cc1ccc(C(=O)N(c2ccccn2)C(C)c2ccco2)cc1C (stereo not drawn) | -3 | 4 | ? | 21171* | 6
CCOC(=O)c1sc(-c2ccc(F)cc2)cc1N | -2 | -9 | -5 | 25606* | -5
O=C(Nc1ccc2c(c1)CCC2)C1COc2ccccc2O1 (stereo not drawn) | -6 | 0 | 0 | 23530* | -1
SMILES | Anthrax LF prot | BoNT-F LC inh | BoNT-A LC inh2 | Bead autofluor | MazF activator
CSC1=NC=C(C#N)C2=NC(c3c(Cl)cccc3Cl)NN12 (stereo not drawn) | -6 | -2 | -1 | 4332 | ·
Cc1ccc(Cc2c(-c3ccc(C#N)cc3)nc3c4ccccc4ccn23)cc1 | 10 | 4 | 2 | 6083 | ·
Cc1ccc(N(CC(=O)N2CCN(C3CCCCC3)CC2)S(=O)(=O)c2cccnc2)cc1 | 1 | 1 | ? | 21207* | -7
Cc1ccc(Cl)cc1N1CCN(C(=O)C2CCC(=O)N2C(C)C)CC1 (stereo not drawn) | 3 | -1 | 0 | 5512 | 7
Cc1ccccc1C(=O)Nc1nnc([C@@H]2C[C@H](O)[C@@H](CO)O2)s1 | -2 | -4 | 0 | 3909 | ·
CC(C)(C)c1ccc(Cn2nnc3c(=O)[nH]c(C4CCN(C(=O)Cc5cccs5)CC4)nc32)cc1 | 0 | -1 | -1 | 20958* | -4
N=c1ncn(CC(O)CN2CCOCC2)c2nc(N3CCOCC3)[nH]c12 (stereo not drawn) | -6 | 1 | 0 | 22533* | 3
O=[N+]([O-])c1cccc(COc2ccccc2CN2CCCCC2)c1 | -1 | 0 | 0 | 3762 | 7
CN(C)c1ccc(/C=C/c2cc[n+](C)cc2)cc1 | -8 | -7 | -3 | 16151* | -312
COc1cccc(-c2csc(N3CCN(C(=S)Nc4ccccc4)CC3)n2)c1 | -3 | -12 | -2 | 10311 | 3
Cc1cc(NC(=O)c2cnn3c(C(F)F)cc(-c4ccccc4)nc23)no1 | -1 | 1 | ? | 22272* | 34
COC(=O)c1ccc2c(c1)NC(=O)C(N1CCCCC1)S2 (stereo not drawn) | -1 | 0 | 0 | 22781* | -2
